Experimental data as given in the supplement of paper PMC10849652.
Of roughly 7,900 targets only a part is listed; those with a hit were picked by preference. About 0.6% of all pairs of compound and target were hits.

Legend:
Assay in all cases: log2 fold change, soluble protein after heating vs DMSO (PISA); higher = thermal stabilisation; K562 cells, 10 uM, 30 min; active = over 0.2 and 3.5 SD of the protein, either way, in both replicates (recomputed)
erlotinib = compound: C#Cc1cccc(Nc2ncnc3cc(OCCOC)c(OCCOC)cc23)c1 [erlotinib]
How it was run: (§1)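 Quantification of soluble protein used TMTpro 16plex LC-MS/MS, with channel sums equalised. Samples were the supernatant after 21,000xg for 90 min of pooled aliquots from K562 cells (2×10^6 cells/mL) treated with 10 μM compound for 30 min, heated for 3 min over 48°C-58°C, and extracted in PBS with 0.5% NP-40 at 4°C. Values, from duplicates, describe thermal stability against control samples on a log2 fold-change scale.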

[1] = compound: C/C(=N\NC(=O)C1=CC(=CC=C1)S(=O)(=O)N2CCOCC2)/C3=C(C=CC(=C3)Cl)O
How it was run: as §1

[2] = compound: C1=CC(=C(C=C1Cl)C2=NC3=NC=CN=C3C(=N2)NC4=CC=NC=C4)F
How it was run: as §1

[3] = compound: C1=CC(=CC=C1C2=NC3=C(N2)C=C(C=C3)C(=O)N)OC4=CC=C(C=C4)Cl
How it was run: as §1

[4] = compound: C1=CC2=C(C=CC(=C2)/C=C\3/C(=O)NC(=NCC4=CC=CS4)S3)N=C1
How it was run: as §1

[5] = compound: C1=CC2=NC=CN=C2C=C1/C=C/3\C(=O)NC(=O)S3
How it was run: as §1

[6] = compound: C1=CC=C(C=C1)C2=NC(=C(N2)C3=CC=NC=C3)C4=CC(=C(C=C4)Cl)O
How it was run: as §1

[7] = compound: C1=CC=C2C(=C1)C3=NNC4=CC=CC(=C43)C2=O
How it was run: as §1

[8] = compound: C1CCN(C1)C(=O)NC2=CC=CC(=C2)NC3=NC=C(C(=N3)NCCC4=CN=CN4)Br
How it was run: as §1

[9] = compound: C1CN(CCC1(CC2=CC=C(C=C2)Cl)N)C3=NC=NC4=C3C=CN4
How it was run: as §1

Measured: log2 fold change

BRIP1 (UniProt Q9BX63)
inactive: erlotinib -0.009 | [1] 0.076 | [2] -0.153 | [3] 0.018 | [4] 0.075 | [5] -0.082 | [6] -0.048 | [7] 0.023 | [8] -0.064 | [9] -0.045

B4GALNT1 (UniProt Q00973)
Chain of UniProt Q00973 (Q00973 whole entry, looked up): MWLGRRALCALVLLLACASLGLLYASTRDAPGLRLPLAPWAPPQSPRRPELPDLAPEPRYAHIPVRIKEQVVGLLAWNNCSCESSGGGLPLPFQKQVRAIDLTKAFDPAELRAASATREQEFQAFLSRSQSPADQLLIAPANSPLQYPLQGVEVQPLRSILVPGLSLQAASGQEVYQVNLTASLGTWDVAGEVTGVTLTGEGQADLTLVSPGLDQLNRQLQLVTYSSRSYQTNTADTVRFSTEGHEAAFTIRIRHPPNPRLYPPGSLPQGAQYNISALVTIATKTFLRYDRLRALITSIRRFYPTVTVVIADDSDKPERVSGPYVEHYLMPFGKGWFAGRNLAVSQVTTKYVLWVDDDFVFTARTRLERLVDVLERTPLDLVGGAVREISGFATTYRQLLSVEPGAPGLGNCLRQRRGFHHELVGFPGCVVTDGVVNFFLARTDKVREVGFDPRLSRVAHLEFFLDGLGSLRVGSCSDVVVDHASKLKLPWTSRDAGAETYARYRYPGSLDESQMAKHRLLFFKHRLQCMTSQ
inactive: erlotinib -0.176 | [1] -0.006 | [2] 0.029 | [3] 0.101 | [4] 0.124 | [5] -0.038 | [6] -0.073 | [7] -0.189 | [8] 0.069 | [9] -0.141

BPHL (UniProt Q86WA6)
inactive: erlotinib -0.016 | [1] 0.053 | [2] 0.057 | [3] -0.016 | [4] 0.142 | [5] 0.058 | [6] -0.028 | [7] 0.02 | [9] 0.182
active: [8] -0.38

ARL3 (UniProt P36405)
inactive: erlotinib -0.009 | [1] 0.007 | [2] 0.033 | [3] -0.037 | [4] 0.046 | [5] 0.007 | [6] 0.019 | [7] -0.015 | [8] -0.026 | [9] 0.041

ACP2 (UniProt P11117)
inactive: erlotinib 0.031 | [1] 0.004 | [2] 0.061 | [3] 0.019 | [4] 0.019 | [5] -0.01 | [6] 0.022 | [7] -0.022 | [8] -0.003 | [9] 0.045

ARL6IP6 (UniProt Q8N6S5)
Chain of UniProt Q8N6S5 (Q8N6S5 whole entry, looked up): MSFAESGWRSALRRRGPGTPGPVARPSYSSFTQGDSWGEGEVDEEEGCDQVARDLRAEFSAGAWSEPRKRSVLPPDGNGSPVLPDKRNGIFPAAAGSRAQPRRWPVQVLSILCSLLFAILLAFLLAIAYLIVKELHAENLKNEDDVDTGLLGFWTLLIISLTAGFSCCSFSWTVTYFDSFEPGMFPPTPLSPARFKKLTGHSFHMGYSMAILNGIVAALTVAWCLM
inactive: erlotinib 0.064 | [1] 0.116 | [2] -0.102 | [3] 0.034 | [4] -0.006 | [5] 0.001 | [6] 0.201 | [7] -0.087 | [8] 0.01 | [9] -0.036

ADD3 (UniProt Q9UEY8)
Chain of UniProt Q9UEY8 (Q9UEY8 whole entry, looked up): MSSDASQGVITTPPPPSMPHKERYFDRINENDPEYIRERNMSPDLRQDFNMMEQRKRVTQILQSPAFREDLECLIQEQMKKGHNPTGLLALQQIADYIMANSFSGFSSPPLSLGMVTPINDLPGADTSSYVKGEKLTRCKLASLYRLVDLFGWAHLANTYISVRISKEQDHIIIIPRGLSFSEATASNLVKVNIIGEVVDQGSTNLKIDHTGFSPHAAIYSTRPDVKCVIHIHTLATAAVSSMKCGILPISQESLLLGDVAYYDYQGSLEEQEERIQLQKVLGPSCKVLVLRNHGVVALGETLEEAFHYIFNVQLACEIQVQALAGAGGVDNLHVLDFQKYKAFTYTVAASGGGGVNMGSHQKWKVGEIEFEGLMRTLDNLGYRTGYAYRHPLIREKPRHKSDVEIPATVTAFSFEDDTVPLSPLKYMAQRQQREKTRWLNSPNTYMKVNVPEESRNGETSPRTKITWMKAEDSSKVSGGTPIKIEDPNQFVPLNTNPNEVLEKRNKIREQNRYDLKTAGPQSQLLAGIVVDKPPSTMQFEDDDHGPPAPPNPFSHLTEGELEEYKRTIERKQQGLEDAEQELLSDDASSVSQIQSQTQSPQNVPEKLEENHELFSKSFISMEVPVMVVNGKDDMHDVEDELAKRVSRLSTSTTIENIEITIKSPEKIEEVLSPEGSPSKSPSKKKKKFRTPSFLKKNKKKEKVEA
inactive: erlotinib 0.018 | [1] 0 | [2] -0.008 | [3] 0.025 | [4] 0.02 | [5] 0.013 | [6] -0.025 | [7] -0.024 | [8] -0.015 | [9] 0.031

ATP1A1 (UniProt P05023)
inactive: erlotinib 0.003 | [1] 0.02 | [2] 0.017 | [3] -0.012 | [4] -0.036 | [5] 0.012 | [6] -0.017 | [7] -0.032 | [8] -0.015 | [9] 0.057

AP2M1 (UniProt Q96CW1)
Chain of UniProt Q96CW1 (Q96CW1 whole entry, looked up): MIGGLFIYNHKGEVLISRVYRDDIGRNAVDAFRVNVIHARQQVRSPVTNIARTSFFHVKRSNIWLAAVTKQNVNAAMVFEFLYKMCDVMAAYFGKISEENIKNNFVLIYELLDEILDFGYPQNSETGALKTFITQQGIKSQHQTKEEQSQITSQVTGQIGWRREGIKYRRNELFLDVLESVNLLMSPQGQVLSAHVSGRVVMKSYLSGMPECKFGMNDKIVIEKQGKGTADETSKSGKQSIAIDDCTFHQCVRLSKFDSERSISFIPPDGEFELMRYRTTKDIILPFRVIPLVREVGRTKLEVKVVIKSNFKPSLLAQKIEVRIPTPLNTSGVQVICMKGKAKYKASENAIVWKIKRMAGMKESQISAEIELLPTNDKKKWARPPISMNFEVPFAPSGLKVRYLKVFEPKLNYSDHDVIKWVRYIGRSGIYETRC
inactive: erlotinib -0.067 | [1] 0.006 | [2] -0.012 | [3] 0.017 | [4] 0.005 | [5] -0.016 | [6] 0.036 | [9] -0.01
active: [7] -0.26 | [8] -0.367

ARAF (UniProt P10398)
Chain of UniProt P10398 (P10398 whole entry, looked up): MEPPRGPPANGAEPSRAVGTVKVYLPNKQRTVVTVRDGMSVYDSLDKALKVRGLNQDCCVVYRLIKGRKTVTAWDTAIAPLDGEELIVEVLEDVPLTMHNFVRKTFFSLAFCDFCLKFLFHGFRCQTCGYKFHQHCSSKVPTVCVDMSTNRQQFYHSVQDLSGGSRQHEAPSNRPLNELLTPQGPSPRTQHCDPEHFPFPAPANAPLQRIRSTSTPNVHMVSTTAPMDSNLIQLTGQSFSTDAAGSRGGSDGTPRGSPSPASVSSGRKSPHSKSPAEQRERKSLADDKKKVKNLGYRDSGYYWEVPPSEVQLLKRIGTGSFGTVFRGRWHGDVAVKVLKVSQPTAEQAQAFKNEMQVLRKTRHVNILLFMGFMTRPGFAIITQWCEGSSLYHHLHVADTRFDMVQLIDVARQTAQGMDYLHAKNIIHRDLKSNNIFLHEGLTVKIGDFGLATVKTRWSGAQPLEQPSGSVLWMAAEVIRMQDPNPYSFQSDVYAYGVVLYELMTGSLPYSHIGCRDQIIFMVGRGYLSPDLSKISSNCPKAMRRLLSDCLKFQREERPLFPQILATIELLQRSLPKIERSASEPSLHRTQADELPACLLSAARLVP
inactive: erlotinib 0.014 | [1] 0.096 | [2] 0.061 | [3] 0.014 | [4] 0.26 | [5] -0.012 | [6] 0.077 | [7] -0.187 | [8] -0.017 | [9] 0.035

AGPAT3 isoform 3 (UniProt Q9NRZ7)
Chain of UniProt Q9NRZ7 (Q9NRZ7 whole entry, looked up): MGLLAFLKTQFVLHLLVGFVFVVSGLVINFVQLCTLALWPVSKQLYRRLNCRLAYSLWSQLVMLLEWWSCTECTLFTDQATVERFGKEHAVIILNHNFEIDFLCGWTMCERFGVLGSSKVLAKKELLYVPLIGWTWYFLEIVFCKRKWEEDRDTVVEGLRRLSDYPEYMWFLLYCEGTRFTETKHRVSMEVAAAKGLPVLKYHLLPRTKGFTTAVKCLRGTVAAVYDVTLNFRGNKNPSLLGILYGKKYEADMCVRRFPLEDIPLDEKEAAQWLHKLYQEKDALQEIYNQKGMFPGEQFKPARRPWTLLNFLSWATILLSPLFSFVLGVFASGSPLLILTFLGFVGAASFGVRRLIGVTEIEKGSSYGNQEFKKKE
inactive: erlotinib 0.009 | [1] -0.008 | [2] 0.028 | [3] -0.009 | [4] 0.028 | [5] 0.12 | [6] 0.04 | [7] 0.006 | [8] 0 | [9] 0.067

ATP6V1F isoform 2 (UniProt Q16864)
inactive: erlotinib -0.049 | [1] -0.017 | [2] 0.232 | [3] 0.077 | [4] 0.04 | [5] 0.189 | [6] -0.017 | [7] -0.024 | [8] -0.066 | [9] -0.222

BZW2 (UniProt Q9Y6E2)
inactive: erlotinib -0.018 | [1] 0.106 | [2] 0.054 | [3] -0.016 | [4] 0.033 | [5] 0.026 | [6] 0.022 | [7] 0.013 | [8] 0.037 | [9] -0.021

ATP12A isoform 2 (UniProt P54707)
inactive: erlotinib 0.01 | [1] -0.002 | [2] 0.025 | [3] 0.014 | [4] 0.007 | [5] 0.026 | [6] 0.025 | [7] -0.049 | [8] -0.051 | [9] 0.05

ARMC10 (UniProt Q8N2F6)
Chain of UniProt Q8N2F6 (Q8N2F6 whole entry, looked up): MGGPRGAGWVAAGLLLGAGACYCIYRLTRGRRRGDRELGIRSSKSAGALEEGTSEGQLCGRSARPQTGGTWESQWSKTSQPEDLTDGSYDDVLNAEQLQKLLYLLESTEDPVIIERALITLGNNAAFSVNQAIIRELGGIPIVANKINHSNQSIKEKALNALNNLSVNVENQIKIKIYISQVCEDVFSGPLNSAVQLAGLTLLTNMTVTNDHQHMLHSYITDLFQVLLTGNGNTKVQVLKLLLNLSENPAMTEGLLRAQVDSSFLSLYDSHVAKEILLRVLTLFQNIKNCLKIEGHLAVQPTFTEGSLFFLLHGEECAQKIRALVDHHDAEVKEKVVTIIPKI
inactive: erlotinib -0.021 | [1] 0.044 | [2] -0.092 | [3] -0.066 | [4] 0.005 | [5] 0.006 | [6] -0.034 | [7] 0.016 | [8] 0.003 | [9] -0.023

BECN1 (UniProt Q14457)
inactive: erlotinib -0.007 | [1] -0.035 | [2] 0.043 | [3] -0.042 | [4] -0.001 | [5] 0.085 | [6] -0.043 | [7] 0.008 | [8] 0.002 | [9] -0.042

BRK1 isoform 2 (UniProt Q8WUW1)
inactive: erlotinib -0.115 | [1] 0.003 | [2] 0.279 | [3] 0.04 | [4] 0.027 | [5] 0.072 | [6] 0.051 | [7] -0.02 | [8] -0.08 | [9] -0.037

BYSL (UniProt Q13895)
inactive: erlotinib -0.009 | [1] 0.014 | [2] -0.05 | [3] -0.006 | [4] -0.046 | [5] 0.027 | [6] -0.018 | [7] 0.075 | [8] -0.042 | [9] -0.289

ANP32E (UniProt Q9BTT0)
inactive: erlotinib 0.211 | [1] 0.038 | [2] 0.114 | [3] -0.062 | [4] 0.027 | [5] -0.025 | [6] 0 | [7] -0.014 | [8] -0.026 | [9] -0.084

ATP6V1C1 (UniProt P21283)
inactive: erlotinib -0.103 | [1] 0.02 | [2] -0.135 | [3] -0.021 | [4] -0.011 | [5] 0.046 | [6] -0.244 | [7] 0.045 | [8] -0.067 | [9] -0.227

ACSL3 (UniProt O95573)
Chain of UniProt O95573 (O95573 whole entry, looked up): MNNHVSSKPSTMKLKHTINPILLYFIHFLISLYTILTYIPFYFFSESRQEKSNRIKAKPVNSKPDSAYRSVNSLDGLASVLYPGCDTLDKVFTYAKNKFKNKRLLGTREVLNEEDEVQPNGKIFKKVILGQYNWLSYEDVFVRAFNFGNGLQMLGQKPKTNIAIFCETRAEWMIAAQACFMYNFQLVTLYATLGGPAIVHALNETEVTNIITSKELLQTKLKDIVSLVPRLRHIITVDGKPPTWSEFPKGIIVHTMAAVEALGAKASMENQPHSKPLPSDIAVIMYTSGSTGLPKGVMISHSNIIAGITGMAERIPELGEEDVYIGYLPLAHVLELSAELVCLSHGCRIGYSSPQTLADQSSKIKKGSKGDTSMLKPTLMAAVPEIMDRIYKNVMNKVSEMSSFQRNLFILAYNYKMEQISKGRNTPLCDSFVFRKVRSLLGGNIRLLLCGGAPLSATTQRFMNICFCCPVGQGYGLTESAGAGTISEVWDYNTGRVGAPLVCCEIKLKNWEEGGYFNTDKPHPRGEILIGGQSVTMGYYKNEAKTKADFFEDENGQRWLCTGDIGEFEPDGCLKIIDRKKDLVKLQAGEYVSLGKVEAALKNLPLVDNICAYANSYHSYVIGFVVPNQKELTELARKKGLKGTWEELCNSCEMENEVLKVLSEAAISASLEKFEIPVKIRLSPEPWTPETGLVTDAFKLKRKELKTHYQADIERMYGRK
active: [3] 0.351
inactive: erlotinib -0.005 | [1] 0.055 | [2] 0.092 | [4] 0.078 | [5] 0.031 | [6] 0.06 | [7] 0.069 | [8] -0.005 | [9] 0.039

AHSA1 (UniProt O95433)
Chain of UniProt O95433 (O95433 whole entry, looked up): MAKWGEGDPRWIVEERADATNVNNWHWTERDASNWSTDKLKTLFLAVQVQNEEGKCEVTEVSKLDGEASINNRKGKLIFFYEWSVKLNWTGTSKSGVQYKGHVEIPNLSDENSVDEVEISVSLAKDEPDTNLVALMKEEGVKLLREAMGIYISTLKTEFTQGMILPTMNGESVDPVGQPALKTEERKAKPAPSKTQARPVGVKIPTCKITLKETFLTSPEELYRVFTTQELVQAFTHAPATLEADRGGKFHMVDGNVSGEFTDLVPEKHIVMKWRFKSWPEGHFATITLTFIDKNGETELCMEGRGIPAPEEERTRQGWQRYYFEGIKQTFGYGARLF
inactive: erlotinib 0.007 | [1] 0.011 | [2] 0.081 | [3] -0.015 | [4] 0.012 | [5] 0.037 | [6] 0.013 | [7] 0.039 | [8] -0.006 | [9] 0.023

ACSL1 (UniProt P33121)
Chain of UniProt P33121 (P33121 whole entry, looked up): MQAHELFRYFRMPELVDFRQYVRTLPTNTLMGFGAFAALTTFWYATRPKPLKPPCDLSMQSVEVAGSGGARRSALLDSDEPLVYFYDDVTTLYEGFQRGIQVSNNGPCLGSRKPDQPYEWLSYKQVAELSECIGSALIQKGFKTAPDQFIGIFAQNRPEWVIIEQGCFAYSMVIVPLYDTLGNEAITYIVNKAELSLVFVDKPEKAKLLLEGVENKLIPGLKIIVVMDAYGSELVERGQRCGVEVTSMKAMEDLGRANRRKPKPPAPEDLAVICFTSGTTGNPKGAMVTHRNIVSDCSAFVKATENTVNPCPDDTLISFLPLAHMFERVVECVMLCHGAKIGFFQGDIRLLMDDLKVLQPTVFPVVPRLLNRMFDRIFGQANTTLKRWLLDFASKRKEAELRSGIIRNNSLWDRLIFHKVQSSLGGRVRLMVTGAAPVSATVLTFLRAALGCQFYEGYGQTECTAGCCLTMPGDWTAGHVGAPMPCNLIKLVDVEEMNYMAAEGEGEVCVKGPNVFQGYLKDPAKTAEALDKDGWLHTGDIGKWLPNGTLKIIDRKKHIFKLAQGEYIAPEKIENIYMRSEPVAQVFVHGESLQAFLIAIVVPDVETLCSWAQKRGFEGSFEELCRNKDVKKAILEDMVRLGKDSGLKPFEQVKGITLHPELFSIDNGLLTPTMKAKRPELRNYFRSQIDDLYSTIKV
inactive: erlotinib -0.015 | [1] 0.067 | [2] 0.017 | [3] 0.03 | [4] 0.005 | [5] 0.018 | [6] 0.057 | [7] 0.016 | [8] -0.021 | [9] 0.002

ALG14 (UniProt Q96F25)
inactive: erlotinib 0.111 | [1] 0.018 | [2] -0.128 | [3] -0.085 | [4] 0.084 | [5] 0.088 | [6] 0.053 | [7] 0.002 | [8] -0.061 | [9] 0.014

AURKA (UniProt O14965)
active: [8] 0.707
inactive: erlotinib 0.181 | [1] 0.018 | [2] -0.055 | [3] -0.061 | [4] -0.08 | [5] -0.028 | [6] 0.028 | [7] 0.462 | [9] -0.313

ATP9B (UniProt O43861)
active: erlotinib 0.406
inactive: [1] 0.099 | [2] 0.01 | [3] -0.132 | [4] -0.029 | [5] -0.045 | [6] 0.033 | [7] -0.038 | [8] 0.027 | [9] -0.064

ACAD9 (UniProt Q9H845)
inactive: erlotinib -0.002 | [1] 0.025 | [2] 0.054 | [3] 0.015 | [4] 0.035 | [5] 0.032 | [6] 0.026 | [7] -0.002 | [8] -0.002 | [9] 0.029

APLP2 (UniProt Q06481)
inactive: erlotinib 0.003 | [1] 0.009 | [2] -0.023 | [3] -0.034 | [4] 0.023 | [5] 0.004 | [6] 0.044 | [7] -0.03 | [8] -0.047 | [9] -0.002

ALG3 (UniProt Q92685)
inactive: erlotinib 0.024 | [1] 0.127 | [2] 0.07 | [3] -0.081 | [4] 0.03 | [5] -0.002 | [6] 0.022 | [7] -0.011 | [8] -0.133 | [9] 0.103
